This excerpt belongs to a sample that is enriched for hits.
VDR inh = inhibitors of human vitamin D receptor. P11473. VDR-SRC2-3 peptide fluorescence polarization, 2 h. Potency, µM, without a hit: max response, negative = inhibition, usual class: inhibitors. 400,000 compounds, 0.93% hits. AID 504847; also: % is scaled to controls: 0 for no effect and ±100 for the full control effect
Target sequence (P11473 whole entry, looked up): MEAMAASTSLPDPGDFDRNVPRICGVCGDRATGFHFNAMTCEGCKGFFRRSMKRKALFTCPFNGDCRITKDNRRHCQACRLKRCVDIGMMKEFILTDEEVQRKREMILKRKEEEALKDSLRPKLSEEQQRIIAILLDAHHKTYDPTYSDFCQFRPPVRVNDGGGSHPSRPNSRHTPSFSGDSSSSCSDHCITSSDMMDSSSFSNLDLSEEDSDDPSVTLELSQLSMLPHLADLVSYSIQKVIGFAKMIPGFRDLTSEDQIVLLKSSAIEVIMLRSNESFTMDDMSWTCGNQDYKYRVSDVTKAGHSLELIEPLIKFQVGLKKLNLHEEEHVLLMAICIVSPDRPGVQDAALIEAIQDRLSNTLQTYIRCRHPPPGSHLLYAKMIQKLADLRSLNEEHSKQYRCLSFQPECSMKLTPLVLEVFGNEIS
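Inhibition of the VDR/SRC2-3 peptide interaction is quantified by fluorescence polarization. Compounds (23 nl, pintool) incubate with the reagents for 2 hours at ambient room temperature.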
Sfp inh = inhibitors of Bacillus subtilis Sfp phosphopantetheinyl transferase. Q9F4F7. Potency, µM, without a hit: largest response in the series, negative = inhibition, actives largely listed as inhibitors. Biochemical Sfp PPTase activity, qHTS. 310,000 compounds, 3.5% hits;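 also: the enzyme is Sfp with the accession as filed and its product quenches rhodamine fluorescence; 0% = enzyme reaction without inhibitor and -100% = no enzyme wells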
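Sfp 15 nM + cpd, 15 min RT; start w/ rhodamine-CoA 5 uM, BHQ-2-YbbR 12.5 uM (final); 50 mM Hepes pH 7.6, 10 mM MgCl2, 0.01% NP-40, 0.01% BSA; read 525/598 nm at 0 and 30 min.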
G9a block = inhibitors of human histone lysine methyltransferase G9a | Potency, µM (series often up to 102 µM), without a hit: at the top dose activity, negative = inhibition, hits mostly inhibitors | 350,000 compounds, 8.8% hits | G9a H3K9 monomethylation, AlphaScreen, 2 h; also: % is scaled to controls: 0 for no effect and ±100 for the full control effect; nearly all actives have a fitted effect of over 75% in size
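Chemiluminescent proximity detection of H3K9 monomethylation, read after 10 min bead incubation in the dark. Reaction: 20 nM G9a, 500 nM biotin-H3K9 peptide, 20 uM SAM cofactor, 2 h, room temperature, following 15 min enzyme-compound preincubation.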
12-LOX inh = blocks human arachidonate 12S-lipoxygenase; P18054; purified 12hLO, xylenol orange hydroperoxide absorbance; Potency, µM (highest dose often 108 µM), without a hit: at the highest dose activity change, negative = inhibition, hits mostly inhibitors; 580,000 compounds, 1.1% hits; also: % is scaled to controls: 0 for no effect and ±100 for the full control effect
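Purified human 12hLO at 150 nM in 25 mM Hepes, 0.01% Triton X-100, pH 7.0, preincubated 15 min at room temperature with compound. Reaction started with 40 uM arachidonic acid, 30 min at room temperature. Hydroperoxide measured by Fe-xylenol orange, 573/405 nm absorbance ratio.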
GRP78 ERSR act = inducers of ER stress response in human glioma cells | U87-MG GRP78 promoter luciferase reporter, 16 h | Potency, µM, without a hit: at the top dose activation, usual class: activators | 420,000 compounds, 0.02% hits | AID 602332; also: series mostly up to about 76 µM; % of control where 0% means no effect; nearly all actives have a fitted effect of over 35% in size
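ERSR induction read as luciferase luminescence (Bright-Glo, 10 min at room temperature) in stably transfected human U87-MG glioma cells exposed to compounds for 16 h, using GRP78 as sensor.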
* marks the source's active call; other numbers are inactive results; ? = inconclusive; . = not tested or not shown; [ ] = another dose, or the depositor's remark. Calls follow the shape of the dose curve; as a rule, active = well fitted curve in the direction sought with a large enough effect; inconclusive = small, poorly fitted or top-dose-only effect, or another doubt; inactive = no such curve, though single readings can be large; an effect the other way counts as inactive or inconclusive. Potency is read from the fitted curve at half-maximal effect.

SMILES	VDR inh	Sfp inh	G9a block	12-LOX inh	GRP78 ERSR act
Cc1nc2ccccc2c(C)c1CC(=O)NCCCc1[nH]nc(N)c1C#N	.	.	.	3%	.
CCOC(=O)Cc1cc(=O)n(-c2nc3ccccc3s2)[nH]1	-7%	-21%	32µM*	7.9µM*	-1%
Cc1nnc(N2C(=O)C(O)=C(C(=O)c3ccco3)C2c2cccc3ccccc23)s1 (configuration not stated)	-1%	?	50µM*	?	4%
O=C(O)CCc1ccc(S(=O)(=O)Nc2ccc(OCc3ccccc3)cc2)cc1	-24%	28%	45µM*	0%	-1%
CN(C)CCN(C(=O)c1ccc2c(c1)CCCC2)c1nc2c(F)cccc2s1	-22%	-24%	40µM*	?	3%
Cc1cc(C)cc(C(=O)NC2CCN(C(=O)c3cc4c(=O)[nH]c(C)cn4n3)CC2)c1	.	.	.	-13%	.
CCn1ccc(C(=O)N2CCCN(c3cc(-c4ccc(OC)cc4)[nH]n3)CC2)n1	.	.	.	87%	.
CCOC(=O)/C(C)=C1\NC(C)(C)Cc2ccccc21	-21%	?	2.5µM*	16µM*	-2%
S=C1NC2(CCCCCC2)NN1c1ccccc1	.	.	.	1.4µM*	.
Cc1ccc(-c2cc(Nc3ccccc3)nc(C)n2)cc1	.	.	.	7.1µM*	.
O=C(C1=C(O)C(=O)N(CCN2CCOCC2)C1c1cccc(Br)c1)c1cc2ccccc2o1 (configuration not stated)	-17%	11%	0%[0.0925 µM]	?	-4%
CC(NC(=O)CSc1nnc(-c2nn(Cc3ccccc3)c(=O)c3ccccc23)o1)c1ccccc1 (configuration not stated)	.	.	.	0%	.
O=C(Cn1c2[n+](c3ccc(C(F)(F)F)cc31)CCCCC2)Nc1ccccc1	3%	?	?	?	-6%
COc1ccc(C=Nc2cccc3c(=O)[nH][nH]c(=O)c23)c2ccccc12	0%	-8%	50µM*	-13%	5%
C/C(N)=C(/C#N)C(=O)CSc1nc2cc(Cl)ccc2s1	-9%	-11%	14µM*	?	1%
CCc1c(C(=O)Nc2ccccc2C#N)csc1C	.	.	.	5%	.
CCc1nc(NCc2cccnc2)c2oc3ccccc3c2n1	5%	-1%	50µM*	?	7%
CCN(CC)Cc1ccccc1CNC(=O)c1nn(C)c(=O)c2ccccc12	.	.	.	21%	.
O=C(CSc1ncn[nH]1)c1ccc2c(c1)OCCO2	?	?	-14%[12.7 µM]	?	5%
Cc1ccccc1Nc1nc(-c2sc(NC(=O)c3cccc(Cl)c3)nc2C)cs1	.	-7%	22µM*	.	.
Cc1ccc(C)c(S(=O)(=O)Nc2nc3ccccc3nc2Nc2ccc3c(c2)OCCO3)c1	.	.	.	2%	.
CCOC(=O)c1c(-c2ccccc2)csc1NC(=O)c1cc(S(=O)(=O)N2CCOCC2)ccc1C	-18%	?	32µM*	-20%	-3%
CC(C)(COP(=O)(O)OP(=O)(O)OC[C@H]1O[C@@H](n2cnc3c(N)ncnc32)[C@H](O)[C@@H]1OP(=O)(O)O)C(O)C(=O)NCCC(=O)NCCS (some centres not stated)	0%	40µM*	-30%[12.7 µM]	.	-1%
O=C(C[n+]1ccc(C(=O)N/N=C/c2ccc(Cl)cc2Cl)cc1)c1ccccc1	5%	-9%	50µM*	?	-1%
COc1cccc(NC(=S)NNC(=O)Cn2nc(C(F)F)cc2C(F)F)c1	-2%	-2%	?	?	-2%
SMILES	VDR inh	Sfp inh	G9a block	12-LOX inh	GRP78 ERSR act
FC(F)(F)c1cc(-c2ccco2)nc2c(-c3cccc(Cl)c3)cnn12	.	.	.	1%	.
CCCN(CC(=O)Nc1cccc(Br)c1)CC(=O)Nc1ccc(F)c(F)c1F	-16%	21%	11µM*	-25%	1%
CCOC(=O)c1ccc(-n2c(CCC(=O)O)ccc2-c2ccc(F)cc2)cc1	-30%	-2%	45µM*	?	5%
O=C1/C(=C/c2ccccn2)SC(=S)N1NS(=O)(=O)c1ccccc1	-25%	-1%	?	-18%	-3%
CC(=O)Nc1ccc(OCCS(C)(=O)=O)cc1	.	.	.	4%	.
CC(C)CNC(=O)c1ccccc1N	.	.	.	13%	.
C[S+](=O)([O-])N1Cc2ccccc2CC2(CCN(CC3CCNCC3)CC2)C1	.	.	.	2%[6.33 µM]	.
COc1ccc(-n2nc(C)cc2N)cc1	-13%	13%	19%[0.501 µM]	?	0%

From PubChem
